Experimental findings from PubChem BioAssay (NCI) are described below.

About 83,000 compounds went through this panel and 20% of them were active in at least one assay; those are over-represented in the sample as a whole.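 Each cell line was grown in a 96-well plate and treated with one concentration of compound for 48 hours. Values below 10 were considered active.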 Values without a mark were called inactive. Activity calls are given as the source filed them.

What all share (test): NCI-60 one-dose screen, 48 h (100 = growth as untreated, 0 = no growth, -100 = all killed)
Details in all cases: 10 µM unless noted

Experiment [1] concerns NCI-H23 lung.
Experiment [2] has as its system NCI-H322M lung.
Experiment [3] relates to HOP-62 NSCLC.
Experiment [4] has as its system NCI-H460 lung.
For experiment [5], the system named is HOP-92 NSCLC.
The test system of experiment [6] is NCI-H522 lung.
Experiment [7] has as its system A549/ATCC NSCLC.
Experiment [8] deals with 786-0 renal.
The test system of experiment [9] is COLO 205 colon.
Experiment [10] has as its system DU-145 prostate.
Experiment [11] concerns K-562 leukemia.
Experiment [12] concerns MALME-3M melanoma.
Experiment [13] concerns MDA-MB-231 breast.
Experiment [14] deals with RXF 393 renal.
The subject of experiment [15] is SF-268 CNS.
In experiment [16] the test system is SF-295 CNS.
Experiment [17] relates to SF-539 CNS.
For experiment [18], the system named is UACC-257 melanoma.
Experiment [19] has as its system M14 melanoma.
The test system of experiment [20] is HCT-15 colon.

`O=c1oc2ccc(I)cc2c(=O)n1-c1ccc(I)cc1F`: the growth is 4.94% (active) in experiment [1]; 7.17% (active) in [2]; -8.24% (active) in experiment [3]; 0.977% (active) in experiment [4]; -10.4% (active) in experiment [5]; -16.1% (active) in experiment [6]. Also, the growth is 6.24% (active) in experiment [7]; 2.44% (active) in experiment [8]; 44.5% in experiment [9]; 15.8% in [10]; 5.58% (active) in experiment [11]; -27.7% (active) in experiment [12]. Besides, the growth in experiment [13] is -9.68% (active); in experiment [14], -3.51% (active); in experiment [15], 8.4% (active); in experiment [16], -56.6% (active); in [17] it was 2.15% (active); in experiment [18], -20.3% (active). Besides, the growth in experiment [19] is -2.96% (active); in [20], 2% (active).
Turning to `COc1cc(/C=C2\CN(C)C/C(=C\c3cc(CN4CCCC4)c(O)c(OC)c3)C2=O)cc(CN2CCCC2)c1O`, the growth was 52.2% in experiment [1]; 84.7% in experiment [2]; 82% in experiment [3]; 34.1% in experiment [4]; 66.8% in experiment [5]; 34.7% in experiment [6]. Besides, the growth was 85.6% in [7]; 72.2% in [8]; 49% in experiment [9]; 60.8% in experiment [10]; 19.4% in experiment [11]; 86% in experiment [12]. In addition, the growth in experiment [13] is 58.9%; in [14], 68.9%; in experiment [15], 61.3%; in [16], 100%; in experiment [17], 68.2%; in [18], 93.7%. Moreover, the growth in experiment [19] was 99.1%; in experiment [20] it was 88%.
As for `CCCCCCc1cc2cc(-c3csc(/C=C/c4ccccc4)n3)c(=O)oc2cc1O`, the growth was 54.5% in experiment [1]; 63.9% in experiment [2]; 34.9% in experiment [3]; 17.7% in [4]; -3.21% (active) in experiment [5]; -30.7% (active) in [6]. Also, the growth is 28.7% in experiment [7]; 30.1% in experiment [8]; -93.5% (active) in experiment [9]; 53.3% in [10]; -25.8% (active) in [11]; -79.9% (active) in experiment [12]. The growth in experiment [13] is -8.21% (active); in [14], -9.75% (active); in experiment [15] it was 17%; in [16], -55% (active); in [17], -77.3% (active); in experiment [18], -78.3% (active). Also, the values for the growth in experiment [19] and in experiment [20] were -58.3% (active) and 18.9%, respectively.
As to `COc1ccc(CCN2C(=O)/C(=C/c3ccc(C4Oc5ccccc5C5CC(c6cccc(OC)c6)=NN54)cc3)SC2=S)cc1` (stereo not given), the growth was 99.8% in [1]; 103% in experiment [2]; 100% in experiment [3]; 101% in experiment [4]; 96.2% in experiment [5]; 90.3% in experiment [6]. Further, the growth was 103% in experiment [7]; 105% in [8]; 107% in experiment [9]; 101% in experiment [10]; 105% in experiment [11]; 97.8% in experiment [12]. Besides, the growth is 101% in experiment [13]; 107% in experiment [14]; 94.4% in [15]; 97.7% in experiment [16]; 95.4% in experiment [17]; 101% in [18]. The growth in [19] is 97.1%; in experiment [20] it was 102%.
In the case of `C=C[C@@H]1CCC/C=C/[C@@H]2C[C@H](O)C[C@H]2[C@H](O)/C=C/C(=O)O1`, the growth in experiment [1] is 5.64% (active); in experiment [2], 38.3%; in experiment [3], 19.2%; in experiment [4] it was 13.5%; in experiment [5], 25.5%; in experiment [6] it was -24.5% (active). The growth was 22.6% in experiment [7]; -12.9% (active) in [8]; -78.4% (active) in experiment [9]; 21.1% in [10]; 11.4% in [11]; -12.5% (active) in experiment [12]. The growth is -47.9% (active) in experiment [13]; -5.1% (active) in [14]; 8.16% (active) in experiment [15]; 14.6% in [16]; 30.3% in experiment [17]; 33.5% in [18]. The growth in [19] is 21%; in experiment [20], 11.6%.
For `O=c1oc2ccc(Br)cc2c(=O)n1-c1ccc(I)cc1F`, the growth was 1.15% (active) in experiment [1]; 4.56% (active) in experiment [2]; 1.91% (active) in experiment [3]; 3.43% (active) in experiment [4]; -16.6% (active) in experiment [5]; -13.4% (active) in experiment [6]. The growth in [7] was 6.38% (active); in experiment [8], 2.68% (active); in [9], 51.2%; in experiment [10] it was 13.6%; in [11] it was 5.48% (active); in [12] it was -28.3% (active). Besides, the growth in experiment [13] is -19.1% (active); in [14], -1.04% (active); in experiment [15], 6.16% (active); in [16], -61.3% (active); in experiment [17] it was 1.29% (active); in experiment [18] it was -16.3% (active). Also, the growth in experiment [19] was -9.72% (active); in experiment [20] it was 1.62% (active).
As for `CN1C(=O)N(C)C2(c3ccccc3)OC(=S)NC12c1ccccc1` (stereo not given), the growth was 99.3% in [1]; 92% in [2]; 90.1% in [3]; 112% in experiment [4]; 101% in [5]; 90.4% in experiment [6]. In addition, the growth was 87.5% in [7]; 96.2% in experiment [8]; 107% in experiment [9]; 94.4% in experiment [10]; 92.3% in experiment [11]; 97% in experiment [12]. The growth is 110% in experiment [13]; 114% in [14]; 88.9% in experiment [15]; 93.3% in experiment [16]; 92.5% in experiment [17]; 94.7% in experiment [18]. Moreover, the figures for the growth in experiment [19] and in [20] were 95.7% and 100%, respectively.
Consider `CN1C(=O)N(C)C2Nn3c(s/c(=C4\C(=O)N(CCc5ccccc5)c5ccccc54)c3=O)=NC21` (stereo not given), for which the growth in experiment [1] is 72%; in experiment [2], 72.6%; in experiment [3], 75.9%; in experiment [4] it was 95.4%; in experiment [5] it was 93.2%; in [6], 36.7%. Moreover, the growth in experiment [7] is 55.6%; in [8], 61.8%; in experiment [9], 60.1%; in [10] it was 63%; in [11], 34.9%; in [12] it was 85.1%. Further, the growth in experiment [13] was 80.5%; in experiment [14], 64.1%; in [15] it was 60.9%; in experiment [16], 72%; in experiment [17] it was 48.4%; in experiment [18], 62.3%. Further, the values for the growth in [19] and in experiment [20] were 57.3% and 44.6%, respectively.
Regarding `O=S(=O)(c1ccc(NC(=S)NC23CC4CC(CC(C4)C2)C3)cc1)N1CCCCC1`, the growth in experiment [1] is 95.5%; in [2], 102%; in [3], 107%; in experiment [4], 36.3%; in experiment [5] it was -8.91% (active); in experiment [6], 74.3%. In addition, the growth in [7] was 72.5%; in experiment [8] it was 92.3%; in experiment [9] it was 119%; in [10], 41.4%; in experiment [11], 7.73% (active); in experiment [12] it was 86.5%. Also, the growth in [13] was 102%; in [14], 115%; in experiment [15], 66.6%; in [16], 58.1%; in experiment [17], 107%; in experiment [18], 96.9%. Further, the results for the growth in experiment [19] and in experiment [20] were 72.3% and 82.8%, respectively.
Take `Cc1ccc(S(=O)(=O)c2c(COC(=O)c3cccc(C)c3)c(-c3ccccc3)nn2C)cc1`: the growth in experiment [1] was 94.5%; in [2] it was -4.7% (active); in experiment [3] it was 18.1%; in experiment [4], 102%; in experiment [5] it was 71.4%; in experiment [6], -33.1% (active). In addition, the growth in [7] was -32.7% (active); in experiment [8] it was 106%; in experiment [9], -95.9% (active); in [10], 116%; in experiment [11] it was -23% (active); in experiment [12], -47.5% (active). For the same compound, the growth in experiment [13] was 14.3%; in experiment [14], 93.4%; in experiment [15], 68.3%; in [16], 54.7%; in experiment [17], 21.4%; in experiment [18] it was 83.5%. Also, the growth in experiment [19] is 89.9%; in experiment [20] it was 62.2%.
In the case of `COC(=O)c1ccc(NC(=O)CSc2nc3ccccc3c(=O)n2-c2ccccc2)cc1`, the growth in experiment [1] is 95.4%; in experiment [2] it was 103%; in experiment [3] it was 106%; in experiment [4], 99.2%; in experiment [5], 79.7%; in experiment [6], 80.6%. The growth in [7] is 88.8%; in [8], 100%; in experiment [9], 120%; in experiment [10] it was 108%; in experiment [11] it was 95.1%; in experiment [12], 109%. The growth in [13] was 95.7%; in experiment [14], 111%; in experiment [15] it was 92%; in experiment [16], 102%; in experiment [17], 100%; in experiment [18] it was 90.4%. In addition, the growth in experiment [19] and in experiment [20] was 105% each time.
For the compound `CN(C)c1ccc(N=Cc2ccc(N3CCOCC3)cc2)cc1`, the growth is 68.5% in experiment [1]; 106% in experiment [2]; 87.3% in experiment [3]; 92.3% in experiment [4]; 100% in experiment [5]; 42.4% in experiment [6]. In addition, the growth in experiment [7] was 73.7%; in experiment [8], 101%; in experiment [9], 3.73% (active); in [10], 99.6%; in experiment [11] it was 56.6%; in experiment [12], 81.8%. For the same compound, the growth in experiment [13] was 48.2%; in experiment [14], 130%; in experiment [15], 84.7%; in experiment [16], 83.3%; in experiment [17], 31.6%; in experiment [18] it was 84.8%. The growth in experiment [19] is 71.2%; in [20] it was 77.3%.
For the compound `Oc1c(CN2CCN(c3ccccc3F)CC2)cc(Br)c2cccnc12`, the growth was 44.6% in [1]; 16.7% in [2]; -75% (active) in [3]; -73.1% (active) in experiment [4]; -5.84% (active) in experiment [5]; -65% (active) in experiment [6]. For the same compound, the growth in experiment [7] was -65% (active); in [8], -83.5% (active); in experiment [9] it was -8.74% (active); in experiment [10], -32% (active); in [11], 1.01% (active); in experiment [12] it was -58.2% (active). Also, the growth was -33.5% (active) in experiment [13]; -57.5% (active) in [14]; 0.474% (active) in experiment [15]; -72.5% (active) in experiment [16]; -90.5% (active) in experiment [17]; 11.3% in [18]. Further, the growth in experiment [19] is -3.56% (active); in experiment [20], -4.53% (active).
